PubChem BioAssay (NCATS)
Records with an inconclusive call do not appear. A call without a number means that no potency is given here. Values without a mark were called inactive. Active and inactive are the calls of the source. Calls come from the whole dose curve; as a rule, active = well fitted inhibition curve with a large enough effect; inconclusive = small, poorly fitted or top-dose-only effect; inactive = flat fitted curve, though single readings scatter.

biological target: Calcium and integrin-binding protein 1 (Homo sapiens) (UniProt Q99828); test: Primary qHTS for Identification of Calcium Integrin Binding Protein 1 (CIB1) Competitor (AID 1508620); details: CIB1-GST / FITC-alphaIIb peptide fluorescence polarization; series mostly up to 57.7 µM;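 note: GST tagged CIB1 binding a fluorescein labelled alphaIIb integrin peptide tracer; top concentration of the series differs between compounds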
Outline: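 CIB1-GST (1 uM final) and compound incubated 15 min at room temperature before adding FITC-alphaIIb peptide tracer (100 nM final). Competition for binding read by fluorescence polarization (ex 480, em 540) after another 15 min at room temperature.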

Calcium and integrin-binding protein 1 (Homo sapiens), sequence (Q99828 whole entry, looked up): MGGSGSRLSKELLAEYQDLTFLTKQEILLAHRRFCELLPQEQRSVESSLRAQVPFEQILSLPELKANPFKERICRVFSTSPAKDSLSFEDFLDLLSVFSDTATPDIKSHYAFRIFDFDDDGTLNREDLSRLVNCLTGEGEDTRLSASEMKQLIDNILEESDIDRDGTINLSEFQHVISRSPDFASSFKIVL

Row | SMILES | Potency | activity change, negative = inhibition
1 | COc1cc2nccc(Oc3ccc(NC(=O)Nc4cc(C)on4)c(Cl)c3)c2cc1OC | inactive | 
2 | O=S(=O)(NCCNCC=Cc1ccc(Br)cc1)c1cccc2cnccc12 | inactive | 
3 | CNC(=O)c1ccc2c(C(=Nc3cccc(CN(C)C)c3)c3ccccc3)c(O)[nH]c2c1 | inactive | 
4 | CO[C@H]1C=CO[C@@]2(C)Oc3c(C)c(O)c4c(O)c(c(C=NN5CCN(C)CC5)c(O)c4c3C2=O)NC(=O)C(C)=CC=C[C@H](C)[C@H](O)[C@@H](C)[C@@H](O)[C@@H](C)[C@H](OC(C)=O)[C@H]1C |  | -2.55% [at 12.4 µM]
5 | O=C(Nc1ccccc1)Nc1ccc(-c2ccc(C(=O)[C@H]3CCC[C@H]3C(=O)O)cc2)cc1 | inactive | 
6 | C[C@H]1[C@H](O)O[C@@H]2O[C@@]3(C)CC[C@@H]4[C@H](C)CC[C@@H]1[C@@]24OO3 | inactive | 
7 | COc1cc(CNC(=O)CCCCC=CC(C)C)ccc1O | inactive | 
8 | O=C(O)C1=CC(O)C(O)[C@H](O)C1 (stereo not given in full) | inactive | 
9 | NC(N)=Nc1nc(CSCCC(N)=NS(N)(=O)=O)cs1 | inactive | 
10 | COC(=O)N1CCN(Cc2cccc(NC(=O)Nc3ccc(C)nc3)c2F)CC1 | inactive | 
11 | CC1(C)[C@H]2CC[C@]3(C)[C@@H](C(=O)C=C4[C@@H]5C[C@@](C)(C(=O)O)CC[C@]5(C)CC[C@]43C)[C@@]2(C)CC[C@@H]1O | inactive | 
12 | CCC=CC[C@H]1C(=O)CC[C@@H]1CC(=O)OC | inactive | 
13 | C=C1[C@H](n2cnc3c(=O)[nH]c(N)nc32)C[C@H](O)[C@H]1CO | inactive | 
14 | OC(c1cc(C(F)(F)F)nc2c(C(F)(F)F)cccc12)C1CCCCN1 (stereo not given) | inactive | 
15 | NC(=O)c1ccc(N(C(N)=O)c2c(F)cccc2F)nc1-c1ccc(F)cc1F | inactive | 
16 | Cc1nn(Cc2ccccc2Cl)c(C)c1CN(C)CC(O)COc1ccc(Cl)cc1 (stereo not given) | inactive | 
17 | CNc1nc(Nc2ccc(C(=O)N3CCOCC3)cc2OC)ncc1Cl | inactive | 
18 | O=C(CC12CC3CC(CC(C3)C1)C2)Nc1cccc2nc(NCCNCCO)ccc12 | inactive | 

Row | SMILES | Potency | activity change, negative = inhibition
19 | C#CCN(C)CC1=Cc2ccccc2Oc2ccccc21 | inactive | 
20 | COc1c(C)c2c(c(O)c1CC=C(C)CCC(=O)O)C(=O)OC2 | inactive | 
21 | CC(NCCc1ccc(O)cc1)C(O)c1ccc(O)cc1 (stereo not given) | inactive | 
22 | CN[C@@H]1[C@@H](O)[C@@H](O[C@@H]2[C@@H](O)[C@H](O[C@H]3O[C@H](CN)[C@@H](O)[C@H](O)[C@@H]3O)[C@@H](N)C[C@@H]2NC(=O)[C@@H](O)CN)OC[C@]1(C)O | inactive | 
23 | O=C(Nc1ncc(SCCN2CCCC2)s1)[C@]1(c2ccc(S(=O)(=O)C3CC3)cc2)C[C@@H]1C1CCCCC1 | inactive | 
24 | C[C@]12C=CC(=O)C=C1CC[C@@H]1[C@@H]2[C@@H](O)C[C@@]2(C)[C@@H]1CC[C@]2(O)C(=O)CO | inactive | 
25 | CCOC(=O)N1CCN([N+]([O-])=NOc2cc(ON=[N+]([O-])N3CCN(C(=O)OCC)CC3)c([N+](=O)[O-])cc2[N+](=O)[O-])CC1 | inactive | 
26 | CCN1C[C@H](C)n2c(c(O)c3c(=O)n(Cc4ccc(F)c(Cl)c4)nc(C(=O)NC)c32)C1=O | inactive | 
27 | Cc1ccc(S(=O)(=O)OCC(=O)Nc2ccc(C(=O)O)c(O)c2)cc1 | inactive | 
28 | O=C1C(c2c(O)[nH]c3ccccc23)=Nc2ccccc21 | inactive | 
29 | C[C@H](c1ccc(F)cc1CCCC(=O)O)N(c1cc(F)ccc1F)S(=O)(=O)c1ccc(Cl)cc1 | inactive | 
30 | CCCCC[C@H](O)C=C[C@H]1[C@H](O)CC(=O)[C@H]1CCCCCCC(=O)O | inactive | 
31 | CCCCC(C)(C)[C@H](O)C=C[C@H]1[C@H](O)CC(=O)[C@H]1CC=CCCCC(=O)O | inactive | 
32 | CN1CCN2c3ncccc3Cc3ccccc3C2C1 (stereo not given) | inactive | 
33 | CN1N=C(N)c2cn([C@@H]3O[C@H](COP(=O)(O)O)[C@@H](O)[C@@H]3O)c3ncnc1c23 | inactive | 
34 | CC(=O)O[C@]1(C(C)=O)CC[C@H]2[C@@H]3C=C(Cl)C4=CC(=O)[C@@H]5C[C@H]5[C@]4(C)[C@@H]3CC[C@@]21C | inactive | 
35 | CC[C@H](NC(=O)[C@H](C)NC)C(=O)N1C[C@@H](O)C[C@H]1Cc1c(-c2[nH]c3cc(F)ccc3c2C[C@H]2C[C@H](O)CN2C(=O)[C@H](CC)NC(=O)[C@H](C)NC)[nH]c2cc(F)ccc12 | inactive | 
